# Tests used:
# Assay in all cases: DAPPL (digital affinity profiling via proximity ligation, sequencing); 10 mM Tris-HCl pH 7.5, 50 mM NaCl, 1 mM DTT, 4% glycerol, room temperature, 30 min; GST-TFs on glutathione beads, 16-mer random dsDNA library, 0.1% formaldehyde crosslink after washing; high values mean tight binding
# FLI1 = biological target: T1, FLI1 (Homo sapiens, UniProt Q01543 1-452); conditions: protein: recombinant; tags: N-terminal GST; dsDNA, one strand shown
# T1 sequence: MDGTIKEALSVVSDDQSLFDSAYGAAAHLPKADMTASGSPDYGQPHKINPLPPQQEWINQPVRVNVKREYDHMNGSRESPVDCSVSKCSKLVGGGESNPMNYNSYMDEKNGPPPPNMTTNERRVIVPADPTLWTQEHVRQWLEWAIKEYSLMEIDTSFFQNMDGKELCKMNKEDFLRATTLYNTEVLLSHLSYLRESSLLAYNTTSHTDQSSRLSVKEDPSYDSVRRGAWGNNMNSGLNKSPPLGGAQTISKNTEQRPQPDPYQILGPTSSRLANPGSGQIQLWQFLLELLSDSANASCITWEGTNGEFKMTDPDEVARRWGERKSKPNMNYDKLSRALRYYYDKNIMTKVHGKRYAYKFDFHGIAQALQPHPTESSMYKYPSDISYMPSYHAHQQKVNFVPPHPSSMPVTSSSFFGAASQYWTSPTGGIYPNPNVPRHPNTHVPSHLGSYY
# Procedure, shortened: (§1)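 A tag-only sample was pooled with DNA-barcoded human transcription factors that had been expressed in yeast as GST fusions and captured on glutathione beads. The pools were incubated for 30 min at room temperature with 200 nmole of a random double-stranded 16-mer DNA library in Tris/NaCl/DTT/glycerol buffer, then washed, crosslinked with 0.1% formaldehyde, proximity-ligated (BsaI/T4 ligase, 1 h, 37 °C), PCR-amplified and sequenced on an Illumina NextSeq500. Binding signal is each hexamer's read frequency for a factor divided by its frequency for the tag-only sample.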
# ELK1 = biological target: T2, ELK1 (Homo sapiens, UniProt P19419 1-428); conditions: protein: recombinant; tags: N-terminal GST; dsDNA, one strand shown
# T2 sequence: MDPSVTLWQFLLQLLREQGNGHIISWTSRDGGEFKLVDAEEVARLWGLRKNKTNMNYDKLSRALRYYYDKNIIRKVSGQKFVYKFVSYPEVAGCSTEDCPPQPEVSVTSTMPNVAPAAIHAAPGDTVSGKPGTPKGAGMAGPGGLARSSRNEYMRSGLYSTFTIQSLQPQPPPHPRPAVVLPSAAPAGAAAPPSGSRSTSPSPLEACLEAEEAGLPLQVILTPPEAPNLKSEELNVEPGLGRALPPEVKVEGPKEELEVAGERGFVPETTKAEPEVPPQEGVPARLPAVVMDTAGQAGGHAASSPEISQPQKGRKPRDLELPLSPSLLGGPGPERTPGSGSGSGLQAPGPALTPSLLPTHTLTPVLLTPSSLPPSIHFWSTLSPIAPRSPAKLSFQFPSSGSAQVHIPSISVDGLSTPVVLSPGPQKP
# Procedure, shortened: as §1
# GABPA = biological target: T3, GABPA (Homo sapiens, UniProt Q06546 1-454); conditions: protein: recombinant; tags: N-terminal GST; dsDNA, one strand shown
# T3 sequence: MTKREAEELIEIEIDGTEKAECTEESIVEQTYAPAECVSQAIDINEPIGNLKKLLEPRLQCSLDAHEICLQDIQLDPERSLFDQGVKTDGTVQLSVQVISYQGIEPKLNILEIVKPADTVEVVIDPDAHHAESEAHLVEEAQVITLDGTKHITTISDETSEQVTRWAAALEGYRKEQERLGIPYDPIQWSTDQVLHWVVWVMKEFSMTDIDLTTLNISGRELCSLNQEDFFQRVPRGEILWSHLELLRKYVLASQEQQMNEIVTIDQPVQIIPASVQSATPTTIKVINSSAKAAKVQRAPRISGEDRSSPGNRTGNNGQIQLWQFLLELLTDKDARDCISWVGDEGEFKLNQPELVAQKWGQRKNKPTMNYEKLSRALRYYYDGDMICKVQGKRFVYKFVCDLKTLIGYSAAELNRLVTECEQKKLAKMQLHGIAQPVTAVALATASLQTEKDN
# Procedure, shortened: as §1
# ERG = biological target: T4, ERG (Homo sapiens, UniProt P11308 1-479); conditions: protein: recombinant; tags: N-terminal GST; dsDNA, one strand shown
# T4 sequence: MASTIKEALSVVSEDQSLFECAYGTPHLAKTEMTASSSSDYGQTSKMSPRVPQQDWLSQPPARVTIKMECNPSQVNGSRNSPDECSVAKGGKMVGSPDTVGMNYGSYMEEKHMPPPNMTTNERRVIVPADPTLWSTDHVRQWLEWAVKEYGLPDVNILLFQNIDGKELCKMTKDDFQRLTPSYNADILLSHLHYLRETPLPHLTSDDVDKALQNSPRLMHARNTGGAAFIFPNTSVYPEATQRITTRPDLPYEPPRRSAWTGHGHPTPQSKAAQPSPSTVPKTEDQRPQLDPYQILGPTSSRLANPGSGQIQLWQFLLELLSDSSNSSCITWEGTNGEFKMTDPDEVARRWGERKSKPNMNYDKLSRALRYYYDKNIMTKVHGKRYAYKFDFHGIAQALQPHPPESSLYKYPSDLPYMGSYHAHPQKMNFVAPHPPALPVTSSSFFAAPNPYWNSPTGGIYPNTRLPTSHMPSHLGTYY
# Procedure, shortened: as §1
# ELF1 = ELF1 (Homo sapiens, UniProt P32519 1-619); conditions: protein: recombinant; tags: N-terminal GST; dsDNA, one strand shown
# Sequence of ELF1 (P32519 whole entry): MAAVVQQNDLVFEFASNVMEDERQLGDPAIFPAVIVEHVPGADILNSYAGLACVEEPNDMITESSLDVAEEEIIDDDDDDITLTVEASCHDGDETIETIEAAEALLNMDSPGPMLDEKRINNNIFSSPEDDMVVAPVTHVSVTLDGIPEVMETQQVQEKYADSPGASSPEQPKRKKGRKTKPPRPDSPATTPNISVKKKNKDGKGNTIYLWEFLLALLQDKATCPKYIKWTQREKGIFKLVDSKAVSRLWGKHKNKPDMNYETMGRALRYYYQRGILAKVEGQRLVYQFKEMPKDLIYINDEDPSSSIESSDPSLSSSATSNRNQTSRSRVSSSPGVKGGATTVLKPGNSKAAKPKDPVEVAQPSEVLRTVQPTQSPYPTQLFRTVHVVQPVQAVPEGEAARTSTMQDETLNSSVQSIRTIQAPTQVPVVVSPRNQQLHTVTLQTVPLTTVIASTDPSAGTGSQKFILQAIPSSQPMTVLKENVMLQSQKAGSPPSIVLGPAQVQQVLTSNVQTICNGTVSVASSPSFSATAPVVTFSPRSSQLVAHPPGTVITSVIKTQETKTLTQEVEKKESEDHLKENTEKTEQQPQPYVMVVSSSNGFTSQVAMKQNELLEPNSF
# Procedure, shortened: as §1
# EHF = biological target: T5, EHF (Homo sapiens, UniProt Q9NZC4 1-300); conditions: protein: recombinant; tags: N-terminal GST; dsDNA, one strand shown
# T5 sequence: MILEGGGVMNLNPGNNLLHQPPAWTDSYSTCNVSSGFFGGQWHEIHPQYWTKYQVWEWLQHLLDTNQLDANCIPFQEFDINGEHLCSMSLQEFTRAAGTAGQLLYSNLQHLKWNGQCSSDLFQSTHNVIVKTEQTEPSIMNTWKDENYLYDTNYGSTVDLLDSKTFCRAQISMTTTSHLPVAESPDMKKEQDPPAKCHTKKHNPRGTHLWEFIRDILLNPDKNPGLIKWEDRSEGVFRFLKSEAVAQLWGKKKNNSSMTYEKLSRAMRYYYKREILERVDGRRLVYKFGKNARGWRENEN
# Procedure, shortened: as §1
# SPI1 = SPI1 (Homo sapiens, UniProt P17947 1-270); conditions: protein: recombinant; tags: N-terminal GST; dsDNA, one strand shown
# Procedure, shortened: as §1
# SPIB = SPIB (Homo sapiens, UniProt Q01892 1-262); conditions: protein: recombinant; tags: N-terminal GST; dsDNA, one strand shown
# Sequence of SPIB (Q01892 whole entry): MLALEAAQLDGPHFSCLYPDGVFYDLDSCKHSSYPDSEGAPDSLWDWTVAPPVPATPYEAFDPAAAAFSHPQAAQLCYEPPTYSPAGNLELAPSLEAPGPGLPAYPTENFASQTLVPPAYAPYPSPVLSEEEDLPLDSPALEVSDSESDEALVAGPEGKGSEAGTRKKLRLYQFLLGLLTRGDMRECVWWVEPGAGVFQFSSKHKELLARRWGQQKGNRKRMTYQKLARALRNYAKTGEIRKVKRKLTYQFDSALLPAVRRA
# Procedure, shortened: as §1
# ELK3 = biological target: T6, ELK3 (Homo sapiens, UniProt P41970 1-407); conditions: protein: recombinant; tags: N-terminal GST; dsDNA, one strand shown
# T6 sequence: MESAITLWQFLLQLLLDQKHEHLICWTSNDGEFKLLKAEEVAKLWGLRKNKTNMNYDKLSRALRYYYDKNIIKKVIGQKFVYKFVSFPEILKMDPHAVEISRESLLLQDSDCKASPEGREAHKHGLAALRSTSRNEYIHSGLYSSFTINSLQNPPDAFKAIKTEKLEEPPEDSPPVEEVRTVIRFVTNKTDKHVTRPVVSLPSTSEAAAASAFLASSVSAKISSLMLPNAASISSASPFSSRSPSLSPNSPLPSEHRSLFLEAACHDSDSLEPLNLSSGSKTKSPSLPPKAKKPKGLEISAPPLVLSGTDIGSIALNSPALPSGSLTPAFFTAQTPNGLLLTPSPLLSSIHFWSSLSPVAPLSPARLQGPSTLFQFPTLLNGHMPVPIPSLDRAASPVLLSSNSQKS
# Procedure, shortened: as §1
# FEV = biological target: T7, FEV (Homo sapiens, UniProt Q99581 1-238); conditions: protein: recombinant; tags: N-terminal GST; dsDNA, one strand shown
# T7 sequence: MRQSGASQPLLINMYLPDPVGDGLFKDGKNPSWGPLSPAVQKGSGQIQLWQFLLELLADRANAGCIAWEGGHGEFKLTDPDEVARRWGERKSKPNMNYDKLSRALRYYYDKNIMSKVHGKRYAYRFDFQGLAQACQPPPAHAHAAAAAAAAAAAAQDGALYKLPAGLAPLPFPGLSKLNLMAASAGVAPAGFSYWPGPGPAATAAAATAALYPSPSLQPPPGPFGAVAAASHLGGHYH
# Procedure, shortened: as §1
# ETV5 = ETV5 (Homo sapiens, UniProt P41161 1-510); conditions: protein: recombinant; tags: N-terminal GST; dsDNA, one strand shown
# Sequence of ETV5 (P41161 whole entry): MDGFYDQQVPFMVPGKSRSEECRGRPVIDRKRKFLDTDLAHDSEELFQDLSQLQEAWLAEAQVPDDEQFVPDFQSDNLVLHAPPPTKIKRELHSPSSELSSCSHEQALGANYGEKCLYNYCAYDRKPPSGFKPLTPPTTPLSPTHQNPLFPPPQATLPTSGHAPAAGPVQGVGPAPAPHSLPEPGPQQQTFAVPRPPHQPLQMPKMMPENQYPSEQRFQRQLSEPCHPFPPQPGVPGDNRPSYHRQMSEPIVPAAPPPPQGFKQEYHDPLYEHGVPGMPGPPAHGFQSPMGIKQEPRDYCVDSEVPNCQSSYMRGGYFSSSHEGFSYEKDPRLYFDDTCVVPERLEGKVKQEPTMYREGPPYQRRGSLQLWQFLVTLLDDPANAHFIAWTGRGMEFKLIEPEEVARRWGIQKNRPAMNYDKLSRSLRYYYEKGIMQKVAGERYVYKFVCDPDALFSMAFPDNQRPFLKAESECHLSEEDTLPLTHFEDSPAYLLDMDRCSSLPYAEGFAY
# Procedure, shortened: as §1
# HSF1 = HSF1 (Homo sapiens, UniProt Q00613 1-529); conditions: protein: recombinant; tags: N-terminal GST; chain copies: 3; dsDNA, one strand shown
# Sequence of HSF1 (Q00613 whole entry): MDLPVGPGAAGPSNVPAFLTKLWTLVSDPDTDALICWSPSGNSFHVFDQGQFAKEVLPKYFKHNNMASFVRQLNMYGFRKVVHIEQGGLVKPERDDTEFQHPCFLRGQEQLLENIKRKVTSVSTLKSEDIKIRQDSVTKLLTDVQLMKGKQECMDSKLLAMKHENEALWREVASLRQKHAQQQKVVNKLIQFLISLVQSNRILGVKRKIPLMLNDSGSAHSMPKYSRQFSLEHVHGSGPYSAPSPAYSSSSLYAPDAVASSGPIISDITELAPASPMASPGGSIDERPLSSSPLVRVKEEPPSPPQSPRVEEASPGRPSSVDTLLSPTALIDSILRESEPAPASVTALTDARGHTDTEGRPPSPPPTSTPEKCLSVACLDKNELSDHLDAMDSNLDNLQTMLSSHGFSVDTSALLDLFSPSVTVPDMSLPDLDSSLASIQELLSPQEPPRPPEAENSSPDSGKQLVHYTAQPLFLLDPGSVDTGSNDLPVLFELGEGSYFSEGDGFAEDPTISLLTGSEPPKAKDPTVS
# Procedure, shortened: as §1
# SPIC = biological target: T8, SPIC (Homo sapiens, UniProt Q8N5J4 1-248); conditions: protein: recombinant; tags: N-terminal GST; dsDNA, one strand shown
# T8 sequence: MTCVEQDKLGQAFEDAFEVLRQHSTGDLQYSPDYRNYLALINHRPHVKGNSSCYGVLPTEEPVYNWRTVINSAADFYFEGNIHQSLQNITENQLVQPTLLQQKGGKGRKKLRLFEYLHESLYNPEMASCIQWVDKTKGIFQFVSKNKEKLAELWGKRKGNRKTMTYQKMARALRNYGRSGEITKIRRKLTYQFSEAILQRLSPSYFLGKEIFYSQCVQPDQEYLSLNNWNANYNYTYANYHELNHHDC
# Procedure, shortened: as §1
# ELF4 = ELF4 (Homo sapiens, UniProt Q99607 1-663); conditions: protein: recombinant; tags: N-terminal GST; dsDNA, one strand shown
# Sequence of ELF4 (Q99607 whole entry): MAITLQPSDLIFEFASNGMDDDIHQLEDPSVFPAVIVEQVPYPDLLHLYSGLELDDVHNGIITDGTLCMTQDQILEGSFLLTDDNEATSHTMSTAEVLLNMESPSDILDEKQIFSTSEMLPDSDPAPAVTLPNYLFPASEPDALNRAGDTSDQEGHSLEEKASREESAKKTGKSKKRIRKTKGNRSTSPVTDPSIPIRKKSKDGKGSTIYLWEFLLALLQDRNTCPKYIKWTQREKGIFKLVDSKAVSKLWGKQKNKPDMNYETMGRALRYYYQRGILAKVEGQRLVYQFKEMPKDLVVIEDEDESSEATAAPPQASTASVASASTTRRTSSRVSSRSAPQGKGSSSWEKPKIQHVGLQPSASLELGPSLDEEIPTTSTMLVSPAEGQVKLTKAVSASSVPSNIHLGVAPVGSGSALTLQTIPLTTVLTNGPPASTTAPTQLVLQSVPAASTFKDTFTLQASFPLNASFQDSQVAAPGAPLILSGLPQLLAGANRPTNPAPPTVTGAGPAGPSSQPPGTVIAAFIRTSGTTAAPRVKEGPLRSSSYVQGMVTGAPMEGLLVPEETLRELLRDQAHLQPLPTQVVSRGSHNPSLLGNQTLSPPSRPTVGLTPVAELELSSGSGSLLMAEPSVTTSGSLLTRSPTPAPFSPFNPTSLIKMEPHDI
# Procedure, shortened: as §1
# ELK4 = biological target: T9, ELK4 (Homo sapiens, UniProt P28324-2 1-405); conditions: protein: recombinant; tags: N-terminal GST; dsDNA, one strand shown
# T9 sequence: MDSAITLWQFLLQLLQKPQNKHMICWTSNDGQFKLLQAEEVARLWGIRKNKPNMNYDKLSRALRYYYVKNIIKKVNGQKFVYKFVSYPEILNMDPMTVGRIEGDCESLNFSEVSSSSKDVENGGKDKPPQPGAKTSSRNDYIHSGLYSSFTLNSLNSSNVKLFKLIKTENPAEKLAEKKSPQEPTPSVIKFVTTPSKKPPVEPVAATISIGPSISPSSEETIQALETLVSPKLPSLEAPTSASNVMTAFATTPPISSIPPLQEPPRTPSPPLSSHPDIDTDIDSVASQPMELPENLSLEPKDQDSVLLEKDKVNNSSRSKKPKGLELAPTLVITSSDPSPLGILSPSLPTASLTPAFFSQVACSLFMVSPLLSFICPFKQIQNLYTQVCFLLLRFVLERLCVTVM
# Procedure, shortened: as §1
# ETV2 = biological target: T10, ETV2 (Homo sapiens, UniProt O00321 1-342); conditions: protein: recombinant; tags: N-terminal GST; dsDNA, one strand shown
# T10 sequence: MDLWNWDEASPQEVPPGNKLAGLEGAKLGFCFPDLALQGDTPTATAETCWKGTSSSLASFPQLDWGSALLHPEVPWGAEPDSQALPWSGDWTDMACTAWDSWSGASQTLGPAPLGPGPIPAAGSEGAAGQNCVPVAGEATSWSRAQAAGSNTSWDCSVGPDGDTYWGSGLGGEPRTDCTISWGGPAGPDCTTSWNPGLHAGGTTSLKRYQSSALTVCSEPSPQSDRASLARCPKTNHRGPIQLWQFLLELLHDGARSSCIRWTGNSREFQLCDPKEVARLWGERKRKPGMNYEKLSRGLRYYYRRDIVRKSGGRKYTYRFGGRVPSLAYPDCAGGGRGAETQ
# Procedure, shortened: as §1
# ELF3 = biological target: T11, ELF3 (Homo sapiens, UniProt P78545 1-371); conditions: protein: recombinant; tags: N-terminal GST; dsDNA, one strand shown
# T11 sequence: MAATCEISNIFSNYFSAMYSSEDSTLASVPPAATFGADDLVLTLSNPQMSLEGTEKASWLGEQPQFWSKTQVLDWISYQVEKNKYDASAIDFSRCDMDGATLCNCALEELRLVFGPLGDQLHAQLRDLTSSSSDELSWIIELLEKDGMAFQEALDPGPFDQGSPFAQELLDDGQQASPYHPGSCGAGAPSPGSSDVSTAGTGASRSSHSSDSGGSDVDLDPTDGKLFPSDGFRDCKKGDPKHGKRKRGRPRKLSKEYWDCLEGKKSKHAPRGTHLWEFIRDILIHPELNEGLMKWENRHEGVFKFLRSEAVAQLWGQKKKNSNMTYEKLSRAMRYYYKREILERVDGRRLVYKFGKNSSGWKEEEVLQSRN
# Procedure, shortened: as §1
# CRX = CRX (Homo sapiens, UniProt O43186 1-299); conditions: protein: recombinant; tags: N-terminal GST; dsDNA, one strand shown
# Sequence of CRX (O43186 whole entry): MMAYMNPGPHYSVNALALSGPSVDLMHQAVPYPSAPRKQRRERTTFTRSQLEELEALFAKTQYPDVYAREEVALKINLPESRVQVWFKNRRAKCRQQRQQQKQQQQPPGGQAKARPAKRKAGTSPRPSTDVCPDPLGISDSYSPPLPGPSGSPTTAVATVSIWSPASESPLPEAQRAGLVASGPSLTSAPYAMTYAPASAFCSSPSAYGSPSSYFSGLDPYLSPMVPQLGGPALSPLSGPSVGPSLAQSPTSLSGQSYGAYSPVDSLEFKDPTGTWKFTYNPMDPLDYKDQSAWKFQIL
# Procedure, shortened: as §1
# ETV1 = ETV1 (Homo sapiens, UniProt P50549 1-477); conditions: protein: recombinant; tags: N-terminal GST; dsDNA, one strand shown
# Sequence of ETV1 (P50549 whole entry): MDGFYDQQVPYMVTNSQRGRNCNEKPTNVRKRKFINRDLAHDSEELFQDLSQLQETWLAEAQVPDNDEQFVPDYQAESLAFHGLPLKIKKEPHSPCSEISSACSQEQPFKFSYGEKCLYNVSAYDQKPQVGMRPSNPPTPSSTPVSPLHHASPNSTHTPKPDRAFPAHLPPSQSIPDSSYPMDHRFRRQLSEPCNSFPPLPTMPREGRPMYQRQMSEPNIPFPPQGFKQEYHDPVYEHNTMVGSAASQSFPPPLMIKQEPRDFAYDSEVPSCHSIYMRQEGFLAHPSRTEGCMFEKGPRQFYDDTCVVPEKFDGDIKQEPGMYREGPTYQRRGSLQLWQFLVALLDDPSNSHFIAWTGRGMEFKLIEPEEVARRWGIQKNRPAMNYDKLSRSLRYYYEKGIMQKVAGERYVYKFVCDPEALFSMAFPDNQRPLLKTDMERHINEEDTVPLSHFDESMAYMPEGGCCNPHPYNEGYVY
# Procedure, shortened: as §1
sequence,measurement,setting,value
CCGTTT,binding signal,FLI1,"1.47 fold enrichment (6-mer frequency, TF over GST control)"
same,binding signal,ELK1,"1.36 fold enrichment (6-mer frequency, TF over GST control)"
same,binding signal,GABPA,"1.33 fold enrichment (6-mer frequency, TF over GST control)"
same,binding signal,ERG,"1.57 fold enrichment (6-mer frequency, TF over GST control)"
same,binding signal,ELF1,"1.29 fold enrichment (6-mer frequency, TF over GST control)"
same,binding signal,EHF,"1.33 fold enrichment (6-mer frequency, TF over GST control)"
same,binding signal,SPI1,"1.56 fold enrichment (6-mer frequency, TF over GST control)"
same,binding signal,SPIB,"1.39 fold enrichment (6-mer frequency, TF over GST control)"
same,binding signal,ELK3,"1.35 fold enrichment (6-mer frequency, TF over GST control)"
same,binding signal,FEV,"1.48 fold enrichment (6-mer frequency, TF over GST control)"
same,binding signal,ETV5,"1.44 fold enrichment (6-mer frequency, TF over GST control)"
same,binding signal,HSF1,"1.12 fold enrichment (6-mer frequency, TF over GST control)"
same,binding signal,SPIC,"1.44 fold enrichment (6-mer frequency, TF over GST control)"
same,binding signal,ELF4,"1.36 fold enrichment (6-mer frequency, TF over GST control)"
same,binding signal,ELK4,"1.33 fold enrichment (6-mer frequency, TF over GST control)"
same,binding signal,ETV2,"1.31 fold enrichment (6-mer frequency, TF over GST control)"
same,binding signal,ELF3,"1.44 fold enrichment (6-mer frequency, TF over GST control)"
same,binding signal,CRX,"1.06 fold enrichment (6-mer frequency, TF over GST control)"
same,binding signal,ETV1,"1.38 fold enrichment (6-mer frequency, TF over GST control)"

# From article PMC7862700, “An all-to-all approach to the identification of sequence-specific readers for epigenetic DNA modifications on cytosine”
